3CLpro inhibitor: SARS-CoV 3CLpro protease inhibition; P0C6X7; recombinant SARS-CoV 3CLpro, quenched FRET peptide cleavage; inhibition, % at 6 µM; 0.14% of 290,000 active; AID 1706; in the data active = inhibition above about 12%
ugtP null kill: kills S. aureus RN4220 lacking UgtP. 0.54% of 330,000 active. S. aureus RN4220 ugtP deletion, OD600 growth, 16 h. growth inhibition, % (concentration not given with the values); in the data active = growth inhibition above about 68%
BJeLR viability: BJeLR cell viability loss. BJeLR (HRASV12) viability, CellTiter-Glo ATP luminescence, 48 h. inhibition, % (test concentration not listed). 0.17% of 300,000 active. AID 1554; in the data active = inhibition above about 50%
Sa RN4220 lethal: kills Staphylococcus aureus RN4220. 0.33% of 330,000 active. S. aureus RN4220 growth, OD600, 16 h. inhibition, % (concentration not given with the values); in the data active = inhibition above about 85%
PfHsp40 yeast: compounds rescuing yeast from Plasmodium falciparum HSP40 toxicity; AID 504582; 0.68% of 340,000 active; growth rescue, % at 12.5 µM; S. cerevisiae expressing PfHsp40, growth rescue, ATP luminescence; in the data active = growth rescue above about 28%, passing the limit was not always enough;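 also: yeast W303a lacking pdr1 and pdr3 grown in galactose medium; growth measured after three days at 30 °C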
Each line names hits and unclear results; the compound was inactive in the other large screens; ! = not active in a repeat. Most compounds without a hit are left out; they make up all but 1.3% or so of the library.

O=C(NCc1ccccc1)/C(=C/c1ccc(OC(F)F)cc1)c1ccccc1	none
COc1cccc2c1C(=O)c1c(O)c3c(c(O)c1C2=O)C[C@@](O)(C(=O)CO)C[C@@H]3O[C@H]1C[C@H](N)[C@H](O)[C@H](C)O1	BJeLR viability 75, PfHsp40 yeast 146 (no result: ugtP null kill, Sa RN4220 lethal)
O=C1NC(=S)SC1=Cc1ccc(F)cc1	ugtP null kill 92, Sa RN4220 lethal 90 (no result: 3CLpro inhibitor, BJeLR viability)
CCOC(=O)CC1C(=O)NCCN1Cc1cccc(OC)c1 (stereo unspecified)	none
CC(C)CC(=O)/C=C/n1c(=S)oc2ccccc21	none
CN1CCN(c2ccccc2NC(=O)c2cccc([N+](=O)[O-])c2)CC1	none
COc1ccc(C)cc1NS(=O)(=O)c1ccc(NC(=O)CN(c2cc([N+](=O)[O-])ccc2C)S(C)(=O)=O)cc1	BJeLR viability 109
COc1ccc(OC)c(/C=C2\SC(=S)N(NS(=O)(=O)c3ccccc3)C2=O)c1	none
CCCCc1ccc(NC(=O)CN(C)CC(=O)Nc2ccccc2Cl)cc1	PfHsp40 yeast 36
O=C(Nc1cccc(-c2nc3ccccc3s2)c1)c1cccs1	PfHsp40 yeast 403.4
O=C(O)CN1CCNCC1	none (no result: PfHsp40 yeast)
Cn1nc(-c2ccccn2)nc2c(=O)n(C)c(=O)nc1-2	3CLpro inhibitor 16
CC(Cc1c[nH]c2ccccc12)C(=O)N1CCN(c2ccccc2F)CC1 (stereo unspecified)	none
CCCCCCCCCC(=O)NNC(=O)c1c(O)c2ccccc2n(CC)c1=O	ugtP null kill 101, Sa RN4220 lethal 97
COc1ccc(C=NOCc2ccc(Br)cc2)c(OC)c1	ugtP null kill 87 (no result: 3CLpro inhibitor, BJeLR viability, PfHsp40 yeast)
O=C(NCc1ccccc1)c1cccc(Br)n1	none
CC(=O)Nc1ccc(S(=O)(=O)NCc2nc(-c3ccccc3C)no2)cc1	none
Cc1cc(C)cc(OC(C)C(=O)Nc2ccc(S(=O)(=O)Nc3cc(C)nc(C)n3)cc2)c1 (stereo unspecified)	none
CC(C)CC(=O)NC(=S)Nc1ccc(N2CCN(C(=O)c3cccs3)CC2)cc1	ugtP null kill 96
Cc1cc(NC(=S)Nc2ccc(C)c(Cl)c2)n[nH]1	PfHsp40 yeast 57
CC1(NC(=O)N2CCCCC2)CCS(=O)(=O)C1 (stereo unspecified)	none
O=C(c1ccc(Cl)cc1)c1coc2ccc(O)cc12	none
CCOC(=O)c1[nH]c(C)c(C(=O)N2CCc3ccccc32)c1C	BJeLR viability 51.6
O=C(NCc1ccco1)c1ccccc1NS(=O)(=O)c1ccc(Cl)s1	none
Cc1cccc(C(=O)Nc2scc(-c3ccc(Br)cc3)c2C(=O)O)c1	none (no result: 3CLpro inhibitor)
CCCCN(C(=O)CCCc1nc2ccccc2s1)c1c(N)n(CCCC)c(=O)[nH]c1=O	none
CCCC(=O)OCCNc1cc(Sc2nc3ccccc3[nH]2)c2nonc2c1[N+](=O)[O-]	ugtP null kill 100, Sa RN4220 lethal 96
Cc1ccc(S(=O)(=O)/N=C2/C=C(Sc3ncn[nH]3)C(=O)c3ccccc32)cc1	PfHsp40 yeast 119 (no result: ugtP null kill, BJeLR viability, Sa RN4220 lethal)
Cc1[nH]n2c(=O)cc(-c3ccc([N+](=O)[O-])cc3)nc2c1-c1ccccc1	Sa RN4220 lethal 86
COc1ccc(CCNC(=O)CCS(=O)(=O)c2ccc(Br)cc2)cc1OC	none
COc1ccc(O)c(C(=O)CC(=O)c2ccccc2)c1	none (no result: ugtP null kill, Sa RN4220 lethal, PfHsp40 yeast)
CCC(=O)c1ccc(OCC(=O)Nc2nc(-c3cccnc3)cs2)cc1	none (no result: 3CLpro inhibitor)
COc1c(N2CCN(C(=S)NCc3ccccc3)C(C)C2)c(F)cc2c(=O)c(C(=O)O)cn(C3CC3)c12 (stereo unspecified)	ugtP null kill 100, Sa RN4220 lethal 100, PfHsp40 yeast inconclusive
N#C/C(=C\c1ccc([N+](=O)[O-])o1)c1nc2ccccc2[nH]1	ugtP null kill 100.1, Sa RN4220 lethal 99.9 (no result: PfHsp40 yeast)
Cc1ccc(NC(=O)COC(=O)c2ccnn2C)cc1	none
COc1ccc(Nc2nc(N)nc(CN3CCN(c4ccc(F)cc4)CC3)n2)cc1	none
O=C(CSc1ccc(-c2ccccn2)nn1)NCc1ccccc1	PfHsp40 yeast 270
COc1ccc(COC(=O)c2cc([N+](=O)[O-])ccc2N2CCOCC2)cc1F	BJeLR viability 55 (no result: 3CLpro inhibitor)
O=C(OC(C(=O)NCc1ccc(F)cc1)c1ccccc1)c1ccco1 (stereo unspecified)	none
CC(O)c1nc2ccccc2n1C1CCCCC1 (stereo unspecified)	PfHsp40 yeast 74
CCCCn1c(N)c(N(CCOC)C(=O)CCC2CCCCC2)c(=O)[nH]c1=O	none (no result: 3CLpro inhibitor, BJeLR viability)
CC1=CCC[C@@H]2[C@@](C)(CC/C(C)=C/C(=O)O)[C@H](C)CC[C@@]12C	PfHsp40 yeast 58 (no result: ugtP null kill, Sa RN4220 lethal)
O=C1NC(=S)S/C1=C\c1ccc2ccccc2c1	none (no result: ugtP null kill, Sa RN4220 lethal)
COc1cc(C(=O)NN=Cc2ccc3c(c2)c2ccccc2n3C)ccc1O	ugtP null kill 86, Sa RN4220 lethal 91 (no result: 3CLpro inhibitor, BJeLR viability, PfHsp40 yeast)
Oc1c(N=NC(=S)Nc2ccccc2F)c2ccccc2n1Cc1ccc(Cl)cc1	none (no result: ugtP null kill, Sa RN4220 lethal)
CCOc1ccc(-n2c(-c3ccccc3)c[n+]3c2CCCCC3)cc1	none
COc1cccc(C(=O)NC(=S)Nc2ccccc2N2CCCC2)c1	ugtP null kill 91
Cc1ccc(NC(=S)c2nc3ccccc3[nH]2)c(C)c1	PfHsp40 yeast 331
COc1cc(C(=O)N=c2sccn2C)c([N+](=O)[O-])cc1OC	none
CN(CC1COc2ccccc2O1)c1nc(-c2cccnc2)nc2ccccc12 (stereo unspecified)	none
COCCCNC(=S)Nc1cc2oc3ccccc3c2cc1OC	none
CCOc1ccc(-c2c(C)n(-c3ccc(OCC)cc3)c3[n+]2CCCCC3)cc1	BJeLR viability 70
Cc1cccc(NC(=S)NNC(=O)c2csc3c2CCC(C)C3)c1 (stereo unspecified)	PfHsp40 yeast 104
Cc1ccc2[nH]c3c(c2c1)CCCC3NC(=O)CCl (stereo unspecified)	BJeLR viability 60 (no result: ugtP null kill, Sa RN4220 lethal)
Cc1ccc(-c2nn(-c3ccccc3)cc2CNCc2ccccc2)cc1	ugtP null kill 97
CCCc1ccc(-c2cc(C(=O)NN=Cc3ccc([N+](=O)[O-])o3)c3ccccc3n2)cc1	ugtP null kill 99.1, Sa RN4220 lethal 108.5 (no result: 3CLpro inhibitor, BJeLR viability, PfHsp40 yeast)
Brc1nc(-c2ccccc2)nc(-c2ccccc2)c1Br	BJeLR viability 51 (no result: 3CLpro inhibitor, PfHsp40 yeast)
COc1ccc(OC)c(-c2csc(NC(=O)COC(=O)C3(C)CC3(Cl)Cl)n2)c1 (stereo unspecified)	none (no result: 3CLpro inhibitor, BJeLR viability)
CC(C)(C)c1ccc(OCc2ccc(C(=O)N/N=C/c3ccc(O)c(O)c3)cc2)cc1	none (no result: ugtP null kill, Sa RN4220 lethal)
COc1ccc(/C=C2\SC(=O)NC2=S)cc1OC	PfHsp40 yeast 143
OC(Cc1ccncc1)c1ccccc1Cl (stereo unspecified)	none (no result: 3CLpro inhibitor, BJeLR viability)
O=C(O)CCN1C(=O)/C(=C\c2ccc(-c3nc4ccccc4s3)o2)SC1=S	ugtP null kill 101, Sa RN4220 lethal 109
CCn1c(SCC(=O)N2CCOCC2)nc2ccccc21	none
